Experimental findings from PubChem BioAssay (Tox21) are described below.

Records with an inconclusive call do not appear. Unmarked numbers belong to inactive results. Active and inactive are the calls of the source. The call rests on the fitted dose curve; in most records, active means well fitted curve in the direction sought with a large enough effect in the repeat runs; inconclusive means weak or mixed curves; inactive means no such curve, though single readings can be large; an effect the other way counts as inactive or inconclusive.

Experiment [1] in a line: qHTS RealTime-Glo MT Cell Viability Assay in HepG2 cells - 40 hour (AID 1224870). Further: nearly all actives have a fitted effect of over 50% in size. The method, boiled down:
(§1)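 HepG2 cells (600/well) mixed with RealTime-Glo MT reagent, settled 5 h at 37 C/5% CO2 before compound addition. Nonlytic NanoLuc luminescence from viable-cell prosubstrate reduction read repeatedly during 40 h treatment at 37 C.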
On the technique in general: Quantitative high-throughput screening tests each substance at several concentrations.

The nature of experiment [2]: A CellTox Green Cytotoxicity Assay to monitor cytotoxicity in HEK293 cells - 40 hour (AID 1224871). Further: nearly all actives have a fitted effect of over 45% in size. The procedure, abridged:
(§2)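 HEK293 cells premixed with CellTox Green dye were seeded at 600 cells/well and left 5 h at 37 C/5% CO2 before pin transfer of 23 nL compound in DMSO. Fluorescence from dye bound to dead-cell DNA was read during 40 h treatment.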

Experiment [3] in a line: qHTS RealTime-Glo MT Cell Viability Assay in HEK293 cells - 16 hour (AID 1224872). Further: nearly all actives have a fitted effect of over 50% in size. The procedure, abridged: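 Tox21 10K qHTS, HEK293, 600 cells/well, RealTime-Glo reagent co-dispensed with cells; 5 h preincubation, compound by pintool, 37 C, luminescence at 0–40 h.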
Experiment [4] can be described thus: qHTS RealTime-Glo MT Cell Viability Assay in HepG2 cells - 8 hour (AID 1224873). Further: nearly all actives have a fitted effect of over 55% in size. The method, boiled down: as §1
Experiment [5] in a line: qHTS RealTime-Glo MT Cell Viability Assay in HEK293 cells - 40 hour (AID 1224874). Further: nearly all actives have a fitted effect of over 50% in size. To be noted: RealTime-Glo luminescence; max response: stronger effect = lower value. The procedure, abridged:
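HEK293 cells mixed with RealTime-Glo reagents (NanoLuc plus cell-permeant prosubstrate) at 600 cells/well, preincubated 5 h at 37 C/5% CO2, then given 23 nL compound in DMSO. Nonlytic luminescence from viable cells was read at 0, 8, 16, 24, 32 and 40 h.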

Experiment [6] can be described thus: qHTS RealTime-Glo MT Cell Viability Assay in HepG2 cells - 32 hour (AID 1224877). Further: nearly all actives have a fitted effect of over 55% in size. The method, boiled down: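 Cells + NanoLuc/prosubstrate dispensed (600 cells/well) → 5 h at 37 C/5% CO2 → compounds in DMSO transferred → 40 h incubation at 37 C, luminescence read at 0, 8, 16, 24, 32, 40 h.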
The nature of experiment [7]: A CellTox Green Cytotoxicity Assay to monitor cytotoxicity in HepG2 cells - 24 hour (AID 1224878). Further: nearly all actives have a fitted effect of over 45% in size. The method, boiled down: (§3)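 HepG2 cells were seeded together with the CellTox Green dye at 600 cells/well, left 5 h at 37 C/5% CO2, then given compounds in DMSO. Fluorescence from dye bound to dead-cell DNA was read repeatedly over 40 h of treatment at 37 C.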
The nature of experiment [8]: A CellTox Green Cytotoxicity Assay to monitor cytotoxicity in HepG2 cells - 40 hour (AID 1224879). Further: nearly all actives have a fitted effect of over 40% in size. The method, boiled down:
as §3

Experiment [9] in a line: A CellTox Green Cytotoxicity Assay to monitor cytotoxicity in HepG2 cells - 16 hour (AID 1224876). Further: nearly all actives have a fitted effect of over 45% in size. The method, boiled down: as §3
Experiment [10] can be described thus: A CellTox Green Cytotoxicity Assay to monitor cytotoxicity in HEK293 cells - 24 hour (AID 1224875). Further: nearly all actives have a fitted effect of over 45% in size. The method, boiled down:
as §2
On the % scale 0 is the no-effect control and ±100 the full control effect; potency means the concentration at half of the fitted maximal effect.

For `O=C(NC(Cc1cc(=O)[nH]c2ccccc12)C(=O)O)c1ccc(Cl)cc1` (stereo not given), the Potency result in experiment [1], in experiment [2], in experiment [3], in [4], in [6] and in experiment [7] was “inactive” each time. Moreover, in experiment [8], the Potency result was “inactive”. In experiment [5], the max response is 3.38%.
Regarding `O=[N+]([O-])C1(Br)COCOC1`, the Potency in experiment [1] is 49 µM (active); in experiment [2], 49 µM (active); in experiment [3] it was 38.9 µM (active); in experiment [4] it was 54.9 µM (active); in experiment [5] it was 34.7 µM (active); in [6], 49 µM (active). Moreover, the values for the Potency in experiment [7] and in experiment [8] were 54.9 µM (active) and 43.6 µM (active), respectively.
On to `CCCCCc1ccco1`, for which the Potency entry in experiment [1], in experiment [2], in experiment [3], in [4], in experiment [9] and in [6] was “inactive” each time. Further, the Potency entry in experiment [7] and in [8] was “inactive” each time. In addition, the max response in [5] was 4.73%.
As to `CCCC(=O)OC(=O)CCC`, the Potency result in experiment [1], in experiment [2], in experiment [3], in experiment [4], in experiment [10] and in [9] was “inactive” in each case. Moreover, the Potency entry in experiment [6] and in experiment [8] was “inactive” throughout.
With `CCOc1ncc(F)c(=O)[nH]1`, the Potency entry in [1], in [2], in [3], in [4], in experiment [9] and in experiment [6] was “inactive” in each case. For the same compound, the Potency entry in [7] and in [8] was “inactive” throughout. The max response in experiment [5] was -0.726%.
In the case of `CC(C)(C)C1(CCc2ccc(Cl)cc2)CO1` (stereo not given), the Potency result in [1], in experiment [2], in experiment [3], in experiment [4], in experiment [9] and in experiment [6] was “inactive” each time. The max response in experiment [5] was -16.7%.
`O=C(NS(=O)(=O)/C=C/c1ccccc1)c1ccc(F)cc1Cl`: the Potency result in experiment [1], in [2], in [3], in [4], in experiment [10] and in [6] was “inactive” in each case. Moreover, the Potency in experiment [7] and in experiment [8] was 54.9 µM (active) each time.
For the compound `O=C(O)/C=C/c1ccc(O)c(O)c1`, the Potency entry in [1], in experiment [2], in experiment [3], in experiment [4], in [6] and in [7] was “inactive” in each case. Moreover, the Potency result in experiment [8] was “inactive”. In [5], the max response was -2.68%.
Consider `Cc1cccc2sc(N)nc12`, for which the Potency result in experiment [1], in [2], in experiment [3], in [4], in experiment [10] and in experiment [6] was “inactive” each time. Further, the Potency entry in [7] and in [8] was “inactive” each time. Further, the max response in experiment [5] was 25.1%.
On to `CC1CCCO1` (stereo not given), for which the Potency result in [1], in [2], in [3], in experiment [4], in [9] and in experiment [6] was “inactive” throughout. In addition, the Potency entry in experiment [7] and in experiment [8] was “inactive” each time. In addition, in [5], the max response is 5.81%.
In the case of `CCCCCCC(CO)CCCC` (stereo not given), the Potency result in experiment [1], in experiment [3], in experiment [4], in [10], in [9] and in [6] was “inactive” in each case. The Potency entry in experiment [7] and in experiment [8] was “inactive” in each case. Further, the max response in experiment [5] is 4.35%.
Consider `CN(C)CC/C=C1\c2ccccc2Sc2ccc(Cl)cc21`, for which the Potency in [1] was 23.9 µM (active); in [2] it was 23.9 µM (active); in experiment [5], 23.9 µM (active); in experiment [10], 26.8 µM (active); in experiment [9], 21.3 µM (active); in experiment [6], 23.9 µM (active). The Potency in experiment [7] and in experiment [8] was 21.3 µM (active) each time.
On to `COC(CC(C)CCCC(C)(C)O)OC` (stereo not given), for which the Potency result in experiment [1], in experiment [3], in [4], in experiment [10], in experiment [9] and in [6] was “inactive” in each case. Also, the Potency entry in experiment [7] and in [8] was “inactive” each time. Further, the max response in experiment [5] was 1.35%.
Take `COc1cc(S(=O)(=O)Nc2ccccc2)c(OC)cc1N`: the Potency entry in experiment [1], in experiment [2], in [3], in experiment [10], in experiment [9] and in [6] was “inactive” each time. Also, the Potency result in experiment [7] and in experiment [8] was “inactive” throughout. Further, in experiment [5], the max response was -20.8%.
Turning to `COc1ccc(-c2cc(C(F)F)nn2-c2ccc(S(N)(=O)=O)cc2)cc1F`, the Potency result in experiment [1], in experiment [2], in experiment [4], in experiment [10], in experiment [9] and in [6] was “inactive” in each case. Moreover, the Potency entry in [7] and in experiment [8] was “inactive” in each case.
On to `O=c1[nH][nH]c(=O)c2cc([N+](=O)[O-])ccc12`, for which the Potency result in experiment [1], in experiment [3], in experiment [4], in [10], in experiment [9] and in experiment [6] was “inactive” each time. Moreover, the Potency result in experiment [7] and in experiment [8] was “inactive” each time. Also, the max response in experiment [5] was -11.6%.
For `CC12CC3CC(C)(C1)CC(N)(C3)C2`, the Potency entry in experiment [1], in experiment [3], in experiment [4], in experiment [10], in experiment [9] and in experiment [6] was “inactive” in each case. The Potency result in experiment [7] and in [8] was “inactive” each time. For the same compound, the max response in experiment [5] is 3.93%.
Take `COC(=O)Nc1nc2ccc(C(=O)C3CC3)cc2[nH]1`: the Potency entry in [1], in [2], in experiment [4], in experiment [10], in experiment [6] and in experiment [7] was “inactive” in each case. Besides, in experiment [8], the Potency is 0.848 µM (active).
As for `CCCc1nc2c(C)cc(-c3nc4ccccc4n3C)cc2n1Cc1ccc(-c2ccccc2C(=O)O)cc1`, the Potency entry in [1], in experiment [2], in experiment [9], in [6], in experiment [7] and in experiment [8] was “inactive” each time.
Take `O=C(C(=O)c1ccco1)c1ccco1`: the Potency entry in experiment [1], in experiment [2], in experiment [4], in [10], in [9] and in experiment [6] was “inactive” in each case. In addition, the Potency entry in [8] is “inactive”.
`C=Cc1ccc(OC(C)=O)cc1`: the Potency result in [1], in [3], in [4], in experiment [10], in [9] and in experiment [6] was “inactive” each time. The Potency result in experiment [7] and in experiment [8] was “inactive” in each case. Further, in experiment [5], the max response is 18.3%.
With `Nc1ccc(F)cc1`, the Potency result in [1], in experiment [3], in [4], in [10], in experiment [9] and in [6] was “inactive” each time. For the same compound, the Potency entry in experiment [7] and in [8] was “inactive” throughout. For the same compound, in experiment [5], the max response was 14.2%.
In the case of `CC(C)CC(O)CC(C)C`, the Potency result in experiment [1], in experiment [3], in [4], in experiment [10], in experiment [9] and in experiment [6] was “inactive” each time. Further, the Potency result in experiment [7] and in [8] was “inactive” throughout. The max response in [5] was 2.3%.
In the case of `CCCCCCCC/C=C\CCCCCCCC(=O)OCCO`, the Potency result in [1], in [2], in experiment [4], in experiment [10], in [9] and in experiment [6] was “inactive” throughout. For the same compound, the Potency entry in experiment [7] and in [8] was “inactive” each time. Besides, the max response in [5] was -0.425%.
